NPSR antag: antagonists of human neuropeptide S receptor cAMP signaling. AID 1461. Q6W5P4. CHO-NPSR cells, cAMP TR-FRET, antagonist mode. hit rate 1% among 220,000. Potency, µM (titrated, usually from 38.3 µM), hits mostly inhibitors; further: nearly all actives have a fitted effect of over 50% in size
IL-2 act: IL-2 activation; hit rate 0.065% among 360,000; activation, % (series mostly up to about 46 µM); IL-2 activation reporter assay, cell-based qHTS; stimulated with anti-CD3/CD4/CD28 beads; in transgenic mouse T cells; in the data active means activation above about 50%; inconclusive means mostly about 30% to 49%
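Readout: EGFP and DsRed signals by fluorescent plate cytometry. Unstimulated transgenic mouse T cells received compound 60 min before antibody-bead stimulation, then incubated 18 h at 37 degrees C.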
ClpP mod: qHTS Assay for Activators of ClpP | ATP-dependent Clp protease proteolytic subunit (Bacillus subtilis (strain 168)), P80244 | purified B. subtilis ClpP, FRET peptide cleavage, 20 min | Potency, µM (series often up to 57.5 µM) | hit rate 1.9% among 340,000; active means well fitted falling curve with a large enough effect; inconclusive means small, poorly fitted or top-dose-only effect; inactive means no such curve, though single readings can be large or run the other way; further: the source files actives as falling curves though it sought activators and does not explain the sign; nearly all actives have a fitted effect of over 65% in size
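ClpP 10 microg/mL final, pH 8 Tris/KCl buffer with BSA, glycerol, Tween-20; compound pinned in; FRET-FV substrate; RT 20 min; Ex320/Em430; ΔFRET vs ADEP 5.8 microM, DMSO, no enzyme.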
PKM2 activator: PKM2 (human) enzyme activation; Potency, µM (doses to about 57.5 µM), hits mostly activators; purified PKM2, Kinase-Glo ATP luminescence, activation; response scale: 0% is enzyme alone, no compound; P14618; hit rate 0.34% among 260,000; AID 1631; further: nearly all actives have a fitted effect of over 55% in size
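hPK-M2, >95% pure; 0.1 mM ADP / 0.5 mM PEP final; imidazole pH7.2 buffer w/ 7 mM MgCl2, 50 mM KCl; 1 h RT; Kinase-Glo lum. Intermediate enzyme activity for dual inhibitor/activator qHTS.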
Each line names hits and unclear results; the compound was inactive in the other large screens. An excerpt weighted towards active compounds, which were near 2% of everything screened. Unless noted, the call rests on the fitted dose curve; in most records, active means well fitted curve in the direction sought with a large enough effect; inconclusive means small, poorly fitted or top-dose-only effect, or another doubt; inactive means no such curve, though single readings can be large; an effect the other way counts as inactive or inconclusive.

CCOc1ccc(-n2c(C)nc3cc(C(=O)NCCN4CCOCC4)ccc32)cc1	none
CC(C)C[C@@H](CN1CCC[C@@H]1CN1C(=O)C(=O)NC[C@@H]1Cc1ccccc1)N1C[C@H](Cc2ccc(O)cc2)N(CC2CCCCCC2)C(=O)C1=O	none (no result: NPSR antag, PKM2 activator)
Cc1ccc(OCCC(=O)NCCc2ccc(S(N)(=O)=O)cc2)cc1	ClpP mod 13µM
O=C(O)c1cc(Cl)c2ccccc2c1O	ClpP mod 28µM
C=CCNC(=O)CSc1nc2sccc2c(=O)n1-c1ccccc1	none (no result: NPSR antag, ClpP mod)
N#CC/C(N)=N/Nc1nc2ccccc2nc1Cc1ccccc1	none (no result: NPSR antag, ClpP mod, PKM2 activator)
Cc1ccc2nc(-c3cccc(Br)c3)cc(C(=O)NCC3CCCO3)c2c1 (stereo unspecified)	ClpP mod 14µM (no result: NPSR antag)
CC(=O)N1CCc2cc(S(=O)(=O)CCC(=O)O)ccc21	ClpP mod 32µM
COc1cc2c(cc1NC(=O)CCC(=O)O)oc1ccccc12	none (no result: NPSR antag, ClpP mod)
CN1/C(=C\C=C2/C(=O)Oc3ccccc3C2=O)C(C)(C)c2ccccc21	IL-2 act 80
COc1ccc2cc(C(c3nnnn3CC3CCCO3)N3CCOCC3)c(=O)[nH]c2c1 (stereo unspecified)	ClpP mod 25µM
CCc1ccc(NC(=O)C2CCCN(S(=O)(=O)c3cccs3)C2)cc1 (stereo unspecified)	none (no result: NPSR antag, ClpP mod)
CCOc1ccc2[nH]c(=O)c(CN(CCO)C(=O)c3ccccc3F)cc2c1	ClpP mod 32µM
Cn1c(SCC(=O)Nc2nc3ccccc3s2)ncc(C(=O)Nc2ccc(Cl)cc2)c1=O	ClpP mod 22µM (no result: NPSR antag, IL-2 act, PKM2 activator)
COC(=O)c1ccc(NC(=O)CSc2ccc(-c3cccs3)nn2)cc1	none (no result: NPSR antag, IL-2 act, PKM2 activator)
CCc1nc(NCCN)c(C#N)c2c1CSC(C)(C)C2	ClpP mod 22.4µM
C/C(=N\NC(=O)c1c(Cl)c(C)nn1C)c1ccc(NC(=O)COc2ccc(Cl)cc2C)cc1	ClpP mod 25µM
O=C(NCc1ccc(F)cc1)OC1CC2CC1[C@H]1CCCCN1C2=O (stereo partly specified)	none (no result: NPSR antag, PKM2 activator)
COc1cccc2sc(Nc3nnc(-c4ccc(F)cc4)o3)nc12	none
COC(=O)c1c(NC(=O)/C=C/C(=O)O)sc(C)c1-c1ccc(C(C)C)cc1	NPSR antag 13µM
CN(C)c1oc(COc2ccc(F)cc2)nc1C#N	none
COc1cccc(-c2ccc(C#N)c(OC(=O)c3ccc(Cl)cc3)n2)c1	none
COc1cccc(CNC(=O)CCC(=O)N2Cc3cccc(OC)c3Oc3ncccc32)c1OC	none (no result: NPSR antag, PKM2 activator)
NC(=O)NOCc1ncc(C(F)(F)F)cc1Cl	ClpP mod 28.2µM
CCN1CCN(c2oc(-c3ccc(COc4ccc(OC)cc4)o3)nc2C#N)CC1	none (no result: NPSR antag, IL-2 act, PKM2 activator)
Cc1cccc(CNC(=O)c2ccc3c(c2)c(C)c(C)n3Cc2ccccc2)c1	none (no result: NPSR antag, IL-2 act, PKM2 activator)
CC(C)CCN1CC(C(=O)NCc2ccccc2)CC1=O (stereo unspecified)	none
COCCn1c(SCc2ccc(F)cc2)nc2c1c(=O)[nH]c(=O)n2C	none (no result: NPSR antag)
CC(C)CNc1oc(-c2ccco2)nc1C#N	ClpP mod 17.8µM
Cc1nc(SCC(=O)Nc2ccc3c(c2)OCCO3)nc(C)c1C	ClpP mod 20µM
O=C1NC(=O)c2cc(Nc3ccccc3)c(Nc3ccccc3)cc21	NPSR antag 12.6µM (no result: IL-2 act, PKM2 activator)
COc1ccc(/C=N/N=C2/NC(=O)C(CC(=O)NC(C)C)S2)cc1 (stereo unspecified)	ClpP mod 14µM
CCOc1ccccc1-c1n[nH]c(=S)o1	ClpP mod inconclusive
Cc1ccccc1C=O	none (no result: NPSR antag, PKM2 activator)
CN(CC(=O)Nc1ccccc1C(F)(F)F)C(=O)c1cc2c(s1)CCCCC2	none (no result: NPSR antag, ClpP mod, PKM2 activator)
CCOc1cc2[nH]c(=O)n(CCCCC(=O)N3CCN(c4cccc(Cl)c4)CC3)c(=O)c2cc1OCC	none (no result: NPSR antag, IL-2 act, PKM2 activator)
COCC(=O)N1CCC(Oc2ccc(C(=O)NC3CCOC(C)(C)C3)cc2)CC1 (stereo unspecified)	none (no result: NPSR antag)
CCOC(=O)c1cnc(-n2nc(C)cc2C)nc1Nc1ccc(C)cc1	NPSR antag 1.3µM
Cc1cc(Cl)nc2ccc(Cc3ccc4nc(Cl)cc(C)c4c3)cc12	none
CCC(C)NC(=O)c1cn(CCOC)c(=O)c2c1c1ccccc1n2C (stereo unspecified)	none (no result: NPSR antag, PKM2 activator)
Cc1ccc(-c2nc3ccccn3c2NCc2ccc3c(c2)OCO3)cc1	NPSR antag inconclusive, ClpP mod 32µM
CCCCn1c(-c2ccco2)n[nH]c1=S	ClpP mod 22µM
c1ccc(CN2CCC(N3CCC(N4CCCCCC4)CC3)CC2)cc1	none (no result: NPSR antag)
O=C(O)c1ccccc1C(=O)N(c1ccccc1)c1ccccc1	none (no result: NPSR antag, PKM2 activator)
CC1(CCc2ccc3c(c2)OCO3)NCCc2c1[nH]c1ccccc21 (stereo unspecified)	none (no result: NPSR antag, PKM2 activator)
COCc1cc(C)nc(SCC(=O)Nc2cc(C(F)(F)F)ccc2N2CCOCC2)c1C#N	none (no result: NPSR antag)
CCNc1nc(C)nc2c1cnn2C	ClpP mod 28µM (no result: NPSR antag, PKM2 activator)
CCOc1ccc(NC(=O)CSc2nnc(C)n2C2CC2)cc1S(=O)(=O)N1CCCC1	ClpP mod 25µM (no result: NPSR antag, PKM2 activator)
Cc1ccsc1CN(C)CC(=O)N(C)CC(=O)Nc1c(Cl)cccc1Cl	none (no result: NPSR antag, PKM2 activator)
COC(=O)C1=C(C)NC(C)=C(C(=O)OC)C1c1cn(-c2ccccc2)nc1-c1ccco1	ClpP mod 28µM
COc1ccc(-c2csc3ncnc(Nc4ccc(OC)cc4OC)c23)cc1	ClpP mod 40µM (no result: NPSR antag, IL-2 act, PKM2 activator)
CCC1=C2CC[C@H]3C(=O)N(C)C(=O)[C@H]3[C@H]2[C@@]2(Cc3ccccc3)C(=NCCc3c[nH]c4ccccc34)OC(=O)N2C1=O	none (no result: NPSR antag, IL-2 act, ClpP mod)
CCOc1cc2[nH]c(=O)n(CCCCC(=O)N3CCCCCC3)c(=O)c2cc1OCC	ClpP mod 13µM
Cc1ccc(C=C2C=C(c3ccccc3)OC2=O)cc1	none (no result: NPSR antag, PKM2 activator)
COC(=O)C1=C(C)N=C2SC(C)C(=O)N2C1/C=C/c1ccccc1OC (stereo unspecified)	none
Cc1ccccc1CCNC(=O)c1ccc2c(c1)c(C)c(C)n2Cc1ccccc1	ClpP mod 32µM (no result: NPSR antag, IL-2 act, PKM2 activator)
COc1cc(NS(=O)(=O)c2ccc(C)cc2C)cc(OC)c1OC	PKM2 activator inconclusive
CS(=O)(=O)Nc1ccc(C2=NN(C(=O)c3ccco3)C(c3ccc(F)cc3)C2)cc1 (stereo unspecified)	PKM2 activator 13µM (no result: ClpP mod)
O=[N+]([O-])c1cccc(Cl)c1NCCNS(=O)(=O)c1ccccc1	PKM2 activator 14µM
CC(=O)c1cc(C(=O)NC2CCCc3c2cnn3-c2cc(C)cc(C)c2)[nH]n1 (stereo unspecified)	ClpP mod 31.6µM (no result: NPSR antag)
COCCOC(=O)C1=C(C)NC(=O)NC1c1cn(-c2ccccc2)nc1-c1cccs1 (stereo unspecified)	none
C=CCn1c(=N)c(C(=O)NCCCOC)cc2c(=O)n3ccccc3nc21	ClpP mod 6.3µM
CCCCCCC(=O)Nc1ccc2nc3c(=O)n(C)c(=O)n(C)c3nc2c1C	none (no result: NPSR antag, IL-2 act, PKM2 activator)
CS/C(=N\S(=O)(=O)c1cccs1)Nc1ccc(F)c(Cl)c1	ClpP mod 20µM

From PubChem BioAssay
